Reference: the supplement of paper PMC9023506
Counter-ions that a name gives are not always drawn.

system: Danio rerio larvae (5 dpf); test: startle response to 20-s acoustic pulses, difference vs DMSO (percentage points (treated minus DMSO)); higher = more of the behaviour than the DMSO vehicle control; conditions: 10 µM; exposure time: 3 h pre-incubation + 3 h imaging
Method: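 5-dpf wild-type zebrafish larvae were imaged in 96-well plates. They were treated with 190 Tocris FDA-approved drugs at 10 µM (1 µl/ml DMSO) for 3 h before and 3 h during imaging at 28.5 °C, 48 larvae per drug. Automated image analysis gave % time moving and optomotor responses. Values are drug group mean minus DMSO vehicle mean (n=844), in percentage points, for 10 behaviours.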

| SMILES | startle response to 20-s acoustic pulses |
| --- | --- |
| Nc1cccc2c1CN(C1CCC(=O)NC1=O)C2=O (stereo not given) [Lenalidomide] | -5.01 |
| CCOc1cc(CC(=O)N[C@@H](CC(C)C)c2ccccc2N2CCCCC2)ccc1C(=O)O [Repaglinide] | -5.51 |
| COc1ccccc1Oc1c(NS(=O)(=O)c2ccc(C(C)(C)C)cc2)nc(-c2ncccn2)nc1OCCO [Bosentan] | 6.71 |
| CC(C)[C@H]1CC[C@H](C(=O)N[C@H](Cc2ccccc2)C(=O)O)CC1 [Nateglinide] | 3.57 |
| CN1CC[C@@H](NC(=O)Nc2ccc(C#N)cc2)C[C@@H]1c1nc2ccccc2[nH]1 | -5.85 |
| CN1CC(=O)N2[C@H](c3ccc4c(c3)OCO4)c3[nH]c4ccccc4c3C[C@@H]2C1=O [Tadalafil] | 7.96 |
| OC(c1cc(C(F)(F)F)nc2c(C(F)(F)F)cccc12)C1CCCCN1 (stereo not given) [Mefloquine hydrochloride] | -13.3 |
| CC(C)COCC(CN(Cc1ccccc1)c1ccccc1)N1CCCC1 (stereo not given) [Bepridil hydrochloride] | -5.17 |
| C[C@H]1O[C@H](O[C@H]2[C@H](O)[C@@H](O)[C@@H](O[C@H]3[C@H](O)[C@@H](O)C(O)O[C@@H]3CO)O[C@@H]2CO)[C@H](O)[C@@H](O)[C@@H]1N[C@H]1C=C(CO)[C@@H](O)[C@H](O)[C@H]1O (stereo not given in full) [Acarbose] | -6.81 |
| COc1cc2nc(N3CCN(C(=O)C4COc5ccccc5O4)CC3)nc(N)c2cc1OC (stereo not given) [Doxazosin mesylate] | 7.2 |
| CCCC1O[C@@H]2C[C@H]3[C@@H]4CCC5=CC(=O)C=C[C@]5(C)[C@H]4[C@@H](O)C[C@]3(C)[C@]2(C(=O)CO)O1 (stereo not given in full) [Budesonide] | -5.65 |
| CCN(Cc1ccncc1)C(=O)C(CO)c1ccccc1 (stereo not given) [Tropicamide] | -8.17 |
| CN/C(=N\CCSCc1nc[nH]c1C)NC#N [Cimetidine] | 7.14 |
| CN(C)CCc1c[nH]c2ccc(C[C@H]3COC(=O)N3)cc12 [Zolmitriptan] | 2.21 |
| OCCN1C[C@H](O)[C@@H](O)[C@H](O)[C@H]1CO [Miglitol] | -1.17 |
| CC(C)OC(=O)C(C)(C)Oc1ccc(C(=O)c2ccc(Cl)cc2)cc1 [Fenofibrate] | -3.27 |
| COc1cc2nc(N3CCN(C(=O)c4ccco4)CC3)nc(N)c2cc1OC [Prazosin hydrochloride] | 5.19 |
| CCOC(=O)N1CCC(=C2c3ccc(Cl)cc3CCc3cccnc32)CC1 [Loratidine] | 14.8 |
| CN(C)C(=N)NC(=N)N [Metformin hydrochloride] | -1.12 |
| CCOC(=O)[C@H](CCc1ccccc1)N[C@H]1CCc2ccccc2N(CC(=O)O)C1=O [Benazepril hydrochloride] | -1.74 |

| SMILES | startle response to 20-s acoustic pulses |
| --- | --- |
| O=C1CCc2ccc(OCCCCN3CCN(c4cccc(Cl)c4Cl)CC3)cc2N1 [Aripiprazole] | -4.17 |
| COc1c(C)c2c(c(O)c1C/C=C(\C)CCC(=O)O)C(=O)OC2 [Mycophenolic acid] | 2.15 |
| CC(=O)Oc1cc2c(s1)CCN(C(C(=O)C1CC1)c1ccccc1F)C2 (stereo not given) [Prasugrel] | -10.9 |
| CC(CCc1ccc(O)cc1)NCCc1ccc(O)c(O)c1 (stereo not given) [Dobutamine hydrochloride] | 2.42 |
| Nc1nc(F)nc2c1ncn2[C@@H]1O[C@H](CO)[C@@H](O)[C@@H]1O [Fludarabine] | 3.23 |
| CN(CCOc1ccc(CC2SC(=O)NC2=O)cc1)c1ccccn1 (stereo not given) [Rosiglitazone] | -1.12 |
| COc1ccccc1OCC(O)CN1CCN(CC(=O)Nc2c(C)cccc2C)CC1 (stereo not given) [Ranolazine dihydrochloride] | 2.42 |
| CCCN(CCc1cccs1)[C@H]1CCc2c(O)cccc2C1 [Rotigotine hydrochloride] | -4.68 |
| Clc1ccc(COC(Cn2ccnc2)c2ccc(Cl)cc2Cl)c(Cl)c1 (stereo not given) [Miconazole nitrate] | 4.56 |
| CC/C(=C(\c1ccccc1)c1ccc(OCCN(C)C)cc1)c1ccccc1 [Tamoxifen citrate] | -0.535 |
| Cc1nc(Nc2ncc(C(=O)Nc3c(C)cccc3Cl)s2)cc(N2CCN(CCO)CC2)n1 [Dasatinib] | 0.79 |
| COc1ccc(C[C@@H](C)NC[C@H](O)c2ccc(O)c(NC=O)c2)cc1 [Arformoterol tartrate] | -9.44 |
| CC(C)CN(C[C@@H](O)[C@H](Cc1ccccc1)NC(=O)O[C@H]1CO[C@H]2OCC[C@H]21)S(=O)(=O)c1ccc(N)cc1 [Darunavir] | -1.98 |
| CC(C)N(CCCCOCC(=O)NS(C)(=O)=O)c1cnc(-c2ccccc2)c(-c2ccccc2)n1 [Selexipag] | -1.31 |
| CCCCCCCN(CC)CCCC(O)c1ccc(NS(C)(=O)=O)cc1 (stereo not given) [Ibutilide hemifumarate] | -3.17 |
| CNC(=O)c1ccccc1Sc1ccc2c(/C=C/c3ccccn3)n[nH]c2c1 [Axitinib] | -7.73 |
| CNCc1ccc(-c2[nH]c3cc(F)cc4c3c2CCNC4=O)cc1 [Rucaparib camsylate] | -4.08 |
| Cc1cn([C@H]2C=C[C@@H](CO)O2)c(=O)[nH]c1=O [Stavudine] | -0.918 |
| CC#C[C@]1(O)CC[C@H]2[C@@H]3CCC4=CC(=O)CCC4=C3[C@@H](c3ccc(N(C)C)cc3)C[C@@]21C [Mifepristone] | 0.769 |
| CC(C)C(=O)OCC(=O)[C@@]12O[C@H](C3CCCCC3)O[C@@H]1C[C@H]1[C@@H]3CCC4=CC(=O)C=C[C@]4(C)[C@H]3[C@@H](O)C[C@@]12C [Ciclesonide] | -4.94 |
